The whole screen tested about 2,400 compounds, of which about 220 (9.2%) were called active. The full list was thinned out, with actives kept by preference. Unmarked numbers belong to inactive results.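 The calls were made as follows: active = signal change above the mean of dofetilide-free buffer controls plus 3 SD, so a positive margin; inactive = the rest.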
Test: thallium signal changes without hERG – cell-based, CHO-K1 parental line, FluxOR thallium flux, counter-screen for hERG block protection project, confirmation (AID 1839);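 also: compounds applied alone with no dofetilide to cells lacking hERG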
Conditions: CHO-K1 parental cells, FluxOR thallium flux fluorescence; at 10 µM

With `CC/C(=C\C=C\[C@@H]1C=C[C@@H]2CCC[C@H]2[C@@H]1C(=O)c1ccc[nH]1)[C@@H]1O[C@@H]([C@@H](C)C(=O)O)CC[C@@H]1C` the signal change vs control minus 3*SD hit threshold (margin above threshold, higher = more increase) was 83% (active).

Going from `O=c1c2cc(Br)ccc2[nH]c(=S)n1-c1ccccc1` to `Cc1ccc(/C=C2\C(=O)NC(=S)N(c3ccc(F)cc3)C2=O)s1`, the signal change vs control minus 3*SD hit threshold (margin above threshold, higher = more increase) falls from -20.2% to -30.1%.

Going from `CCCCN1C(=O)/C(=C/c2ccc(N3CCCCCC3)cc2)C(=O)NC1=S` to `CN1C(=O)/C(=C/c2ccc(Cl)s2)C(=O)NC1=S`, the signal change vs control minus 3*SD hit threshold (margin above threshold, higher = more increase) rises from -36% to -29.5%.

From PubChem BioAssay AID1839 (Johns Hopkins Ion Channel Center, 2009)
